# Test results from the supplement of paper PMC4466140.
# B1: unnamed (peptide)
# chain: DRIRMFIRFPKFLLE
# B2: unnamed (peptide)
# chain: KKIRLIFTYPSTVGR
# Biological target: AgAbp1
# Assay: SPOT peptide array binding signal intensity (averaged, normalized) (arbitrary units (background-subtracted, floor 0; scale differs between SH3 domains)); higher = stronger binding of the SH3 domain to the peptide
# Outline: (§1)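 Spot intensities were captured after detection with anti-GST antibody, an HRP-linked anti-mouse secondary and luminol, and quantified with Genespotter. The probes were GST-fused SH3 domains from four yeast species, produced in E. coli BL21(DE3), purified on glutathione Sepharose and incubated at 10 μg/ml overnight at 4°C on cellulose-bound synthetic 15-mer peptides with cysteines replaced by serines. Binding signal is the normalized, background-subtracted spot intensity averaged over replicates, and its arbitrary units differ between domains.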
row,Binder,SPOT peptide array binding signal intensity
1,B1,9.5
2,B2,11

# Biological target: AgBbc1
# Assay: as above
# Outline: as §1
row,Binder,SPOT peptide array binding signal intensity
1,B1,5
2,B2,22.8

# Biological target: AgBem1-D1
# Assay: as above
# Outline: as §1
row,Binder,SPOT peptide array binding signal intensity
1,B1,153
2,B2,241

# Biological target: AgBzz1-D1
# Assay: as above
# Outline: as §1
row,Binder,SPOT peptide array binding signal intensity
1,B1,12
2,B2,22.5

# Biological target: AgBzz1-D2
# Assay: as above
# Outline: as §1
row,Binder,SPOT peptide array binding signal intensity
1,B1,20
2,B2,50

# Biological target: AgCyk3
# Assay: as above
# Outline: as §1
row,Binder,SPOT peptide array binding signal intensity
1,B1,5.5
2,B2,49

# Biological target: AgFus1
# Assay: as above
# Outline: as §1
row,Binder,SPOT peptide array binding signal intensity
1,B1,524
2,B2,2480

# Biological target: AgHof1
# Assay: as above
# Outline: as §1
row,Binder,SPOT peptide array binding signal intensity
1,B1,27.5
2,B2,47

# Biological target: AgHse1
# Assay: as above
# Outline: as §1
row,Binder,SPOT peptide array binding signal intensity
1,B1,1880
2,B2,1210

# Biological target: AgLsb1
# Assay: as above
# Outline: as §1
row,Binder,SPOT peptide array binding signal intensity
1,B1,1
2,B2,58.8

# Biological target: AgLsb4
# Assay: as above
# Outline: as §1
row,Binder,SPOT peptide array binding signal intensity
1,B1,105
2,B2,577

# Biological target: AgMyo5
# Assay: as above
# Outline: as §1
row,Binder,SPOT peptide array binding signal intensity
1,B1,0.5
2,B2,2.5

# Biological target: AgNbp2
# Assay: as above
# Outline: as §1
row,Binder,SPOT peptide array binding signal intensity
1,B1,278
2,B2,688

# Biological target: AgRvs167
# Assay: as above
# Outline: as §1
row,Binder,SPOT peptide array binding signal intensity
1,B1,4.33
2,B2,6.17

# Biological target: AgSho1
# Assay: as above
# Outline: as §1
row,Binder,SPOT peptide array binding signal intensity
1,B1,132
2,B2,426

# Biological target: AgSla1-D1-D2
# Assay: as above
# Outline: as §1
row,Binder,SPOT peptide array binding signal intensity
1,B1,236
2,B2,428

# Biological target: AgSla1-D3
# Assay: as above
# Outline: as §1
row,Binder,SPOT peptide array binding signal intensity
1,B1,5.5
2,B2,4.5

# Biological target: CaAbp1-D1
# Assay: as above
# Outline: as §1
row,Binder,SPOT peptide array binding signal intensity
1,B1,470
2,B2,504

# Biological target: CaAbp1-D2
# Assay: as above
# Outline: as §1
row,Binder,SPOT peptide array binding signal intensity
1,B1,318
2,B2,268

# Biological target: CaBbc1
# Assay: as above
# Outline: as §1
row,Binder,SPOT peptide array binding signal intensity
1,B1,22.2
2,B2,86.8

# Biological target: CaBem1-D1
# Assay: as above
# Outline: as §1
row,Binder,SPOT peptide array binding signal intensity
1,B1,27
2,B2,73.5

# Biological target: CaBzz1-D1
# Assay: as above
# Outline: as §1
row,Binder,SPOT peptide array binding signal intensity
1,B1,4
2,B2,142

# Biological target: CaBzz1-D2
# Assay: as above
# Outline: as §1
row,Binder,SPOT peptide array binding signal intensity
1,B1,6.75
2,B2,99.2

# Biological target: CaCyk3
# Assay: as above
# Outline: as §1
row,Binder,SPOT peptide array binding signal intensity
1,B1,30.5
2,B2,118

# Biological target: CaFus1
# Assay: as above
# Outline: as §1
row,Binder,SPOT peptide array binding signal intensity
1,B1,1830
2,B2,4650

# Biological target: CaHof1
# Assay: as above
# Outline: as §1
row,Binder,SPOT peptide array binding signal intensity
1,B1,0.5
2,B2,2.25

# Biological target: CaHse1
# Assay: as above
# Outline: as §1
row,Binder,SPOT peptide array binding signal intensity
1,B1,191
2,B2,282

# Biological target: CaLsb1
# Assay: as above
# Outline: as §1
row,Binder,SPOT peptide array binding signal intensity
1,B1,0.5
2,B2,79.2

# Biological target: CaLsb4
# Assay: as above
# Outline: as §1
row,Binder,SPOT peptide array binding signal intensity
1,B1,108
2,B2,354

# Biological target: CaMyo5
# Assay: as above
# Outline: as §1
row,Binder,SPOT peptide array binding signal intensity
1,B1,42.5
2,B2,77.2

# Biological target: CaNbp2
# Assay: as above
# Outline: as §1
row,Binder,SPOT peptide array binding signal intensity
1,B2,966

# Biological target: CaRvs167
# Assay: as above
# Outline: as §1
row,Binder,SPOT peptide array binding signal intensity
1,B2,274

# Biological target: CaRvs167-3
# Assay: as above
# Outline: as §1
row,Binder,SPOT peptide array binding signal intensity
1,B2,2180

# Biological target: CaSho1
# Assay: as above
# Outline: as §1
row,Binder,SPOT peptide array binding signal intensity
1,B2,1570

# Biological target: CaSla1-D1-D2
# Assay: as above
# Outline: as §1
row,Binder,SPOT peptide array binding signal intensity
1,B2,21

# Biological target: CaSla1-D3
# Assay: as above
# Outline: as §1
row,Binder,SPOT peptide array binding signal intensity
1,B2,487

# Biological target: ScAbp1
# Assay: as above
# Outline: as §1
row,Binder,SPOT peptide array binding signal intensity
1,B2,15

# Biological target: ScBbc1
# Assay: as above
# Outline: as §1
row,Binder,SPOT peptide array binding signal intensity
1,B2,4.75

# Biological target: ScBem1-D1
# Assay: as above
# Outline: as §1
row,Binder,SPOT peptide array binding signal intensity
1,B2,19

# Biological target: ScBzz1-D1
# Assay: as above
# Outline: as §1
row,Binder,SPOT peptide array binding signal intensity
1,B2,23

# Biological target: ScBzz1-D2
# Assay: as above
# Outline: as §1
row,Binder,SPOT peptide array binding signal intensity
1,B2,325

# Biological target: ScCyk3
# Assay: as above
# Outline: as §1
row,Binder,SPOT peptide array binding signal intensity
1,B2,210

# Biological target: ScFus1
# Assay: as above
# Outline: as §1
row,Binder,SPOT peptide array binding signal intensity
1,B2,3720

# Biological target: ScHof1
# Assay: as above
# Outline: as §1
row,Binder,SPOT peptide array binding signal intensity
1,B2,1.75

# Biological target: ScHse1
# Assay: as above
# Outline: as §1
row,Binder,SPOT peptide array binding signal intensity
1,B2,1750

# Biological target: ScLsb1
# Assay: as above
# Outline: as §1
row,Binder,SPOT peptide array binding signal intensity
1,B2,32

# Biological target: ScLsb2
# Assay: as above
# Outline: as §1
row,Binder,SPOT peptide array binding signal intensity
1,B2,5

# Biological target: ScLsb3
# Assay: as above
# Outline: as §1
row,Binder,SPOT peptide array binding signal intensity
1,B2,389

# Biological target: ScLsb4
# Assay: as above
# Outline: as §1
row,Binder,SPOT peptide array binding signal intensity
1,B2,60

# Biological target: ScMyo3
# Assay: as above
# Outline: as §1
row,Binder,SPOT peptide array binding signal intensity
1,B2,4

# Biological target: ScMyo5
# Assay: as above
# Outline: as §1
row,Binder,SPOT peptide array binding signal intensity
1,B2,5

# Biological target: ScNbp2
# Assay: as above
# Outline: as §1
row,Binder,SPOT peptide array binding signal intensity
1,B2,744

# Biological target: ScPex13
# Assay: as above
# Outline: as §1
row,Binder,SPOT peptide array binding signal intensity
1,B2,14.5

# Biological target: ScRvs167
# Assay: as above
# Outline: as §1
row,Binder,SPOT peptide array binding signal intensity
1,B2,26.2

# Biological target: ScSho1
# Assay: as above
# Outline: as §1
row,Binder,SPOT peptide array binding signal intensity
1,B2,2150

# Biological target: ScSla1-D1-D2
# Assay: as above
# Outline: as §1
row,Binder,SPOT peptide array binding signal intensity
1,B2,83.5

# Biological target: ScSla1-D3
# Assay: as above
# Outline: as §1
row,Binder,SPOT peptide array binding signal intensity
1,B2,57.8

# Biological target: SpAbp1-D1
# Assay: as above
# Outline: as §1
row,Binder,SPOT peptide array binding signal intensity
1,B2,132

# Biological target: SpBbc1
# Assay: as above
# Outline: as §1
row,Binder,SPOT peptide array binding signal intensity
1,B2,41

# Biological target: SpBzz1-D1
# Assay: as above
# Outline: as §1
row,Binder,SPOT peptide array binding signal intensity
1,B2,133

# Biological target: SpBzz1-D2
# Assay: as above
# Outline: as §1
row,Binder,SPOT peptide array binding signal intensity
1,B2,0.5

# Biological target: SpCyk3
# Assay: as above
# Outline: as §1
row,Binder,SPOT peptide array binding signal intensity
1,B2,92

# Biological target: SpHof1
# Assay: as above
# Outline: as §1
row,Binder,SPOT peptide array binding signal intensity
1,B2,315

# Biological target: SpHof1-2
# Assay: as above
# Outline: as §1
row,Binder,SPOT peptide array binding signal intensity
1,B2,91

# Biological target: SpHof1-3
# Assay: as above
# Outline: as §1
row,Binder,SPOT peptide array binding signal intensity
1,B2,872

# Biological target: SpHse1
# Assay: as above
# Outline: as §1
row,Binder,SPOT peptide array binding signal intensity
1,B2,910

# Biological target: SpLsb1
# Assay: as above
# Outline: as §1
row,Binder,SPOT peptide array binding signal intensity
1,B2,2

# Biological target: SpLsb4
# Assay: as above
# Outline: as §1
row,Binder,SPOT peptide array binding signal intensity
1,B2,210

# Biological target: SpMyo1
# Assay: as above
# Outline: as §1
row,Binder,SPOT peptide array binding signal intensity
1,B2,14

# Biological target: SpNbp2
# Assay: as above
# Outline: as §1
row,Binder,SPOT peptide array binding signal intensity
1,B2,1780

# Biological target: SpPex13
# Assay: as above
# Outline: as §1
row,Binder,SPOT peptide array binding signal intensity
1,B2,24

# Biological target: SpRvs167
# Assay: as above
# Outline: as §1
row,Binder,SPOT peptide array binding signal intensity
1,B2,21

# Biological target: SpSla1-D1-D2
# Assay: as above
# Outline: as §1
row,Binder,SPOT peptide array binding signal intensity
1,B2,5

# Biological target: SpSla1-D3
# Assay: as above
# Outline: as §1
row,Binder,SPOT peptide array binding signal intensity
1,B2,49
